Most compounds without a hit are left out; they make up all but 12% or so of the library.
PLK1 PBD block – blocks phosphopeptide binding to human PLK1 polo-box domain; P53350; Plk1 PBD binding of FITC phosphopeptide, fluorescence polarization; Potency, µM, most hits filed as inhibitors; hit rate 2.8% among 360,000; note: series mostly up to about 57 µM; nearly all actives have a fitted effect of over 65% in size
BAZ2B block – BAZ2B (human) inhibition; Q9UIF8; AlphaScreen BAZ2B-H3K14Ac peptide displacement; Potency, µM (doses to about 114 µM), usual class: inhibitors; hit rate 4.4% among 360,000; note: nearly all actives have a fitted effect of over 60% in size
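BAZ2B (50 nM) with biotin-H3(5-23)K14Ac peptide (50 nM) in PBS pH 7.4, 0.01% Tween-20, preformed 30 min, then compound 30 min at room temperature; top concentration 110uM. AlphaScreen streptavidin donor/nickel chelate acceptor beads (10 ug/mL final), 20 min dark, signal read.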
PI5P4K alpha inh – blocks human PI5P4K alpha kinase activity | P48426 | PI5P4Kalpha enzyme, ADP-Glo luminescence, 60 min; active compounds read low | max response, % | hit rate 1.2% among 330,000 | AID 652105; active = max response of -50% or lower; inconclusive = between -30% and -50%; inactive = -30% or higher; note: value at the top dose of about 77 µM
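Compounds were pin-transferred onto PI5P4Kalpha and substrate in HEPES pH 7.4 buffer with EGTA, CHAPS and 5% DMSO. ATP (5 microM final) started the reaction, which ran 60 minutes at room temperature before ADP-Glo detection.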
HP1b chromo inh – HP1-beta chromodomain-methylated histone interaction inhibition; P83916; AlphaScreen HP1-beta / biotin-H3K9me3 peptide binding; Potency, µM (highest dose often 114 µM), actives largely listed as inhibitors; hit rate 0.56% among 390,000; AID 540317; note: nearly all actives have a fitted effect of over 70% in size
Target sequence (P83916 whole entry, looked up): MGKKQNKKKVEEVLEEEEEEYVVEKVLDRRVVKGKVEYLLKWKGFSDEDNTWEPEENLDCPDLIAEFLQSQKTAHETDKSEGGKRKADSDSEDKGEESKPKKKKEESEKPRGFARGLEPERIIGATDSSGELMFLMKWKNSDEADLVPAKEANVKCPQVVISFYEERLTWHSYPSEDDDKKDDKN
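HP1-beta protein (50 nM final) preincubated 30 min at room temperature with biotinylated H3(1-18)K9me3 peptide (50 nM) in PBS pH 7.4, 0.01% Tween-20, then compound added for 30 min. AlphaScreen streptavidin donor/nickel chelate acceptor beads (10 ug/mL final), 30 min dark, luminescence read.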
JMJD2A Tudor – blocks the human JMJD2A Tudor domain. AID 504339. hit rate 4.4% among 390,000. Potency, µM (highest dose often 114 µM), most hits filed as inhibitors. AlphaScreen JMJD2A-Tudor / H3K4me3 peptide binding. O75164; note: nearly all actives have a fitted effect of over 50% in size
G9a block – G9a (human) methyltransferase inhibition. G9a H3K9 monomethylation, AlphaScreen, 2 h. Potency, µM (doses to about 102 µM), usual class: inhibitors. hit rate 8.8% among 350,000; note: nearly all actives have a fitted effect of over 75% in size
Target sequence (Q96KQ7 913-1193 limits assumed): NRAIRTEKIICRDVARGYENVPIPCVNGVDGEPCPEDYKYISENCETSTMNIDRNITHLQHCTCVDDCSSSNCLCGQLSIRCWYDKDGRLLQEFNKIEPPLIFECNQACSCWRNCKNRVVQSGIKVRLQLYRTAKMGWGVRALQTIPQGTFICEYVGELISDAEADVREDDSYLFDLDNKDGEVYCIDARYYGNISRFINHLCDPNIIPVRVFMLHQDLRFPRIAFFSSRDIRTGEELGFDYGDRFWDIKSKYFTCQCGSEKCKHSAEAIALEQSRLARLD
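Methyltransferase reactions run at room temperature for 2 h (20 nM enzyme, 500 nM biotin-H3K9 peptide, 20 uM SAM) after a 15 min compound preincubation; product detected by AlphaScreen beads and anti-H3K9me1 antibody.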
Each line names hits and unclear results; the compound was inactive in the other large screens; ! = not confirmed by another sample. Unless noted, calls come from the whole dose curve; as a rule, active = well fitted curve in the direction sought with a large enough effect; inconclusive = small, poorly fitted or top-dose-only effect, or another doubt; inactive = no such curve, though single readings can be large; an effect the other way counts as inactive or inconclusive.

CC[C@@H](C)[C@H](NC(=O)OC(C)(C)C)c1nnc(S(=O)(=O)Cc2cc(C)ccc2C)o1	PLK1 PBD block 6µM, G9a block 79µM
CCc1ccc(C(=O)c2cn(Cc3ccc(F)cc3)c3cc(OC)c(OC)cc3c2=O)cc1	none (no result: PLK1 PBD block, PI5P4K alpha inh)
O=C(O)c1ccccc1C(=O)c1ccc(Sc2ccc(Cl)cc2)c([N+](=O)[O-])c1	PLK1 PBD block inconclusive, BAZ2B block inconclusive (no result: G9a block)
COc1ccc(Cl)cc1NC(=O)C(C)NC(c1ccccc1)c1ccccc1 (stereo unspecified)	G9a block 79.4µM
O=C(N/N=C/c1ccc(-c2ccccc2[N+](=O)[O-])o1)c1cncc(Br)c1	HP1b chromo inh inconclusive, JMJD2A Tudor inconclusive, G9a block 32µM
CCCc1cc(=O)oc2cc(OCC(=O)NCCN3CCOCC3)c(Cl)cc12	none (no result: BAZ2B block, HP1b chromo inh, JMJD2A Tudor, G9a block)
C=CCCC(=O)Nc1nc(C)c(-c2csc(Nc3ccc(Cl)cc3Cl)n2)s1	BAZ2B block inconclusive, HP1b chromo inh inconclusive, JMJD2A Tudor inconclusive, G9a block 7.1µM
COc1ccc2c(c1)CCc1c(C(=O)Nc3ccc(OC)cc3OC)noc1-2	none (no result: PLK1 PBD block, PI5P4K alpha inh)
CCN1CCSc2ccc(C(=O)NCc3ccccc3F)cc21	JMJD2A Tudor inconclusive (no result: G9a block)
COc1cccc(NC(=O)c2nc(S(C)(=O)=O)ncc2Cl)c1	PLK1 PBD block 24µM, G9a block 35µM
Cc1c(Cl)cccc1NC(=S)Nn1cnnc1	PLK1 PBD block 7.5µM, BAZ2B block inconclusive, G9a block 8.9µM
CCOc1cccc(/C=C2\NC(=S)N(c3ccccc3)C2=O)c1O	G9a block inconclusive
CCc1nc(N(CC)CC)c2oc3ccccc3c2n1	none (no result: BAZ2B block)
O=C(Nc1ccc(N2CCOCC2)cc1N1CCOCC1)c1ccco1	PLK1 PBD block 27µM, HP1b chromo inh inconclusive, JMJD2A Tudor 56µM, G9a block inconclusive
O=C(N/N=C/c1cccnc1)c1cccc(S(=O)(=O)Nc2cccc(Cl)c2)c1	none
O=C1C2C3C=CC(CC3)C2C(=O)N1c1nccs1 (stereo unspecified)	BAZ2B block 45µM, PI5P4K alpha inh -62, JMJD2A Tudor 50µM
CCC(C)[C@H](NC(=O)NCCC1=CCCCC1)C(=O)OC (stereo partly specified)	G9a block inconclusive
Cn1nc(-c2ccccc2)c(CO)c1Oc1ccc(F)cc1	PLK1 PBD block 11µM, PI5P4K alpha inh inconclusive, JMJD2A Tudor 20µM
COc1ccc(C2=NS(=O)(=O)N(C)C(C(=O)N(C)Cc3ccccc3)=C2)cc1OC	PLK1 PBD block inconclusive, JMJD2A Tudor 5.01µM!, G9a block 14.1µM!
C/C(=N\NC(N)=S)C1C2C3CC4C5CC(C42)C1C53 (stereo unspecified)	G9a block 39.8µM
COc1cc(/C=N/NC(=O)CCN2CCN(C)CC2)cc2c1OCO2	HP1b chromo inh inconclusive, JMJD2A Tudor 0.794µM
Cc1ccccc1NC(=O)CSc1[nH]c(=O)cc(C)c1C#N	PLK1 PBD block 21.2µM, PI5P4K alpha inh -56.0, G9a block 14.1µM
O=C(CCC(=O)N(CC(=O)NC1CCCC1)Cc1ccc2c(c1)OCO2)Nc1nccs1	none (no result: PLK1 PBD block, PI5P4K alpha inh, HP1b chromo inh, JMJD2A Tudor)
COc1ccccc1-n1ccnc1SCC(=O)NCc1ccco1	PLK1 PBD block 23.8µM, JMJD2A Tudor 39.8µM
CCOC(=O)C1=CCN(S(=O)(=O)c2ccc(C)cc2)C1c1cccc(C)c1 (stereo unspecified)	none (no result: BAZ2B block, HP1b chromo inh, JMJD2A Tudor, G9a block)
Cn1cnc([N+](=O)[O-])c1SCC(=O)NN	BAZ2B block inconclusive, G9a block 7.08µM
COC(=O)c1cc(OC)c(OC)cc1NC(=S)Nc1cc(Cl)ccc1OC	PLK1 PBD block inconclusive, G9a block inconclusive
CCOc1ncccc1C(=O)OCc1cc(=O)oc2c(C)c(C)ccc12	none
O=C(NCCc1ccccc1Cl)c1ccc2c(c1)nc1n2CCOC1	none (no result: PLK1 PBD block, PI5P4K alpha inh)
CC1CN(S(=O)(=O)c2ccc(C(=O)N(CCCN(C)C)c3nc4cc5c(cc4s3)OCCO5)cc2)CC(C)O1 (stereo unspecified)	G9a block 50.1µM
COc1ccc2c(CNCCc3ccccc3OC)c(C(=O)O)n(Cc3ccc(F)cc3Cl)c2c1	BAZ2B block inconclusive, JMJD2A Tudor inconclusive, G9a block inconclusive (no result: PLK1 PBD block, PI5P4K alpha inh)
COC(=O)c1cc2c(cc1NC(=O)c1cnn(-c3ccc(C)cc3)c1-n1cccc1)OCO2	none (no result: PLK1 PBD block, PI5P4K alpha inh)
O=C(Oc1c(CN2CCOCC2)cc(Cl)c2cccnc12)c1ccccc1	BAZ2B block 25µM, JMJD2A Tudor inconclusive
Cc1cccc(C(=O)c2c(N)sc3c2CCC(C)C3)c1 (stereo unspecified)	HP1b chromo inh inconclusive, JMJD2A Tudor inconclusive, G9a block 44.7µM
CCc1ccc2c(c1)c(=O)c(S(=O)(=O)c1ccc(Cl)cc1)cn2CC	BAZ2B block 56µM (no result: PLK1 PBD block, PI5P4K alpha inh)
N#Cc1nc(COc2ccccc2Cl)oc1N1CCCCCC1	BAZ2B block inconclusive, HP1b chromo inh inconclusive
Cc1nc2ccccc2c(=O)n1/N=C/c1ccccc1O	none (no result: G9a block)
O=C(Cc1ccccc1)n1nc(-c2ccco2)nc1SCc1ccccc1	JMJD2A Tudor 89µM
C=CCn1c(SCC(=O)Nc2cc(Cl)ccc2C(=O)O)nc2sc(C)c(C)c2c1=O	PLK1 PBD block 24µM
CC(=O)c1ccc(NC(=O)c2noc3c2CCCCC3)cc1	PI5P4K alpha inh inconclusive, G9a block 56µM
O=c1c2c3c(sc2nc(NCCOCCO)n1Cc1ccco1)CCCCC3	BAZ2B block inconclusive, G9a block inconclusive
N/C(=N\OC(=O)CCCN1C(=O)c2ccccc2C1=O)c1ccccn1	G9a block inconclusive
CCNC(=O)c1sc(=S)n(-c2ccc(C)cc2)c1N	PLK1 PBD block inconclusive, HP1b chromo inh inconclusive, G9a block 32µM (no result: PI5P4K alpha inh)
CC(C)OCCCNC(=O)CCCn1c(SCC(=O)c2ccc(Br)cc2)nc2c(sc3ccccc32)c1=O	none (no result: PLK1 PBD block, PI5P4K alpha inh)
CCCC(=O)Oc1c(Sc2ccc(C)cc2)c(C)nn1-c1ccccc1	G9a block 2µM (no result: PLK1 PBD block, PI5P4K alpha inh)
CN(C)CCCN1C(=O)C(=O)/C(=C(/O)c2ccc3c(c2)OCCO3)C1c1ccco1 (stereo unspecified)	none (no result: PLK1 PBD block, PI5P4K alpha inh, HP1b chromo inh, JMJD2A Tudor)
CCOC(=O)/C(=C/c1ccc(OC(=O)c2ccncc2)cc1)C(C)=O	PLK1 PBD block inconclusive, G9a block 22µM
Cc1cc(C)n2nc(C(=O)NNC(=O)c3ccc(Cl)cc3)nc2n1	BAZ2B block 89µM, G9a block inconclusive
O=C(N=Nc1c(O)n(Cc2ccccc2)c2ccccc12)c1ccncc1	BAZ2B block 35.5µM (no result: G9a block)
NNC(=O)CSc1cccc2cccnc12	none
COCCN(C(=O)CCC(=O)Nc1ccccn1)C(C(=O)NCCC(C)C)c1ccc(C)cc1 (stereo unspecified)	none
N#CC1=C(N)Oc2n[nH]c(-c3ccccc3)c2C12C(=O)Nc1ccccc12 (stereo unspecified)	none
COc1ccccc1C(=O)COC(=O)Cc1ccccc1F	none (no result: BAZ2B block, G9a block)
CN(C)/C=C1\NC(=S)N(c2ccc(Cl)cc2)C1=O	PLK1 PBD block 26.7µM, BAZ2B block inconclusive, HP1b chromo inh inconclusive, JMJD2A Tudor 44.7µM, G9a block 5.62µM
COc1ccc(Cl)c2sc(N3CCN(C(=O)c4ccco4)CC3)nc12	none
CCCn1c(CCC(=O)O)ccc1-c1ccccc1	PLK1 PBD block 12µM, PI5P4K alpha inh inconclusive, HP1b chromo inh inconclusive, JMJD2A Tudor 35µM
